Assay outcomes from PubChem.
Most compounds without a hit are left out; they make up all but 12% or so of the library.
G9a inh: qHTS Assay for Inhibitors of Histone Lysine Methyltransferase G9a. Potency, µM (highest dose often 102 µM), for the others: at the top dose activity, negative = inhibition, hits mostly inhibitors. actives 8.8% (n = 350,000). Histone-lysine N-methyltransferase EHMT2 (Homo sapiens), Q96KQ7. G9a H3K9 monomethylation, AlphaScreen, 2 h; further: on the % scale 0 is the no-effect control and ±100 the full control effect; nearly all actives have a fitted effect of over 75% in size
Target sequence (Q96KQ7 913-1193 limits assumed): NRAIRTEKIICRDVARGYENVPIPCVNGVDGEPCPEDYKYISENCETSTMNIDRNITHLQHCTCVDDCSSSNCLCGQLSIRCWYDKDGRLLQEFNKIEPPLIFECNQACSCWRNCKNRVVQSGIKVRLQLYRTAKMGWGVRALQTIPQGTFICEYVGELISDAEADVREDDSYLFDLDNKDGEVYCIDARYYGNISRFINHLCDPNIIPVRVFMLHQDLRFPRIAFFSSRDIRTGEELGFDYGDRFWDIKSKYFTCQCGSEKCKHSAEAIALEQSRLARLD
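Enzyme 20 nM + cpd, 15 min RT; add b-H3K9 pep 500 nM / SAM 20 uM; 2 h RT; anti-H3K9me1 Ab 0.5 ug/mL + SA donor / anti-rabbit acceptor beads 20 ug/mL each, 10 min; AlphaScreen read.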
BAZ2B inh: qHTS Assay for Inhibitors of BAZ2B. Bromodomain adjacent to zinc finger domain protein 2B (Homo sapiens), Q9UIF8. AlphaScreen BAZ2B-H3K14Ac peptide displacement. Potency, µM (top dose mostly 114 µM), inactives show at the top dose activity change, negative = inhibition, actives largely listed as inhibitors. actives 4.4% (n = 360,000); further: on the % scale 0 is the no-effect control and ±100 the full control effect; nearly all actives have a fitted effect of over 60% in size
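Multi-concentration screen (max 110 uM) measuring displacement of acetylated histone H3 peptide from BAZ2B by AlphaScreen, using 50 nM protein, 50 nM peptide and 10 ug/mL streptavidin donor plus Ni-chelate acceptor beads.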
Sfp PPTase inh: qHTS Assay for Inhibitors of Bacillus subtilis Sfp phosphopantetheinyl transferase (PPTase) | Potency, µM, without a hit: largest response in the series, negative = inhibition, hits mostly inhibitors | Biochemical Sfp PPTase activity, qHTS | actives 3.5% (n = 310,000);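 further: the enzyme is Sfp with the accession as filed and its product quenches rhodamine fluorescence; 0% = enzyme reaction without inhibitor and -100% = no enzyme wells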
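Step 1, compound plus 15 nM Sfp-PPTase, 15 min, room temperature. Step 2, add rhodamine-CoA (5 uM) and BHQ-2-YbbR (12.5 uM). Step 3, read 525/598 nm fluorescence at 0 and 30 min.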
JMJD2A Tudor: qHTS Assay for Inhibitors of JMJD2A-Tudor Domain. AlphaScreen JMJD2A-Tudor / H3K4me3 peptide binding. actives 4.4% (n = 390,000). Potency, µM (series often up to 114 µM), without a hit: top-dose activity change, negative = inhibition, most hits filed as inhibitors. AID 504339, 2011. Lysine-specific demethylase 4A (Homo sapiens), O75164; further: on the % scale 0 is the no-effect control and ±100 the full control effect; nearly all actives have a fitted effect of over 50% in size
L3MBTL1 inh: qHTS Assay for the Inhibitors of L3MBTL1 | Lethal(3)malignant brain tumor-like protein 1 (Homo sapiens), Q9Y468 | AlphaScreen L3MBTL1–H3K9me1 peptide binding | Potency, µM (top dose mostly 57.1 µM), without a hit: at the top dose activity, negative = inhibition, hits mostly inhibitors | actives 0.66% (n = 230,000) | AID 485360, 2010; further: on the % scale 0 is the no-effect control and ±100 the full control effect; nearly all actives have a fitted effect of over 60% in size
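Displacement of a biotinylated histone H3(1-15) peptide monomethylated at Lys9 (75 nM) from L3MBTL1 (50 nM) was measured by AlphaScreen after a 30 min room-temperature compound incubation; cefsulodin titration served as intraplate control.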
HP1b binding inh: HTS for Inhibitors of HP1-beta Chromodomain Interactions with Methylated Histone Tails; Chromobox protein homolog 1 (Homo sapiens), P83916; AlphaScreen HP1-beta / biotin-H3K9me3 peptide binding; Potency, µM (series often up to 114 µM), inactives show at the highest dose activity change, negative = inhibition, most hits filed as inhibitors; actives 0.56% (n = 390,000); AID 540317, 2011; further: nearly all actives have a fitted effect of over 70% in size
Target sequence (P83916 whole entry, looked up): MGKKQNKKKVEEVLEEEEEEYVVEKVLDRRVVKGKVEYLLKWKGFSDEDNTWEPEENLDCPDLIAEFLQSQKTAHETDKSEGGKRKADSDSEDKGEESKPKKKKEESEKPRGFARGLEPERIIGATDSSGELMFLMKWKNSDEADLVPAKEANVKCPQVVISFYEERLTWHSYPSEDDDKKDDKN
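Compound inhibition of the preformed complex between 50 nM HP1-beta and 50 nM biotinylated H3K9me3 peptide was read by AlphaScreen. Buffer was PBS pH 7.4 with 0.01% Tween-20. Incubations ran 30 min at room temperature, with 10 ug/mL donor/acceptor beads.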
Starred values were filed as active, the others as inactive; ? = inconclusive; nt = no result shown; ! = a repeat was not active; [ ] = remark or other dose. The call rests on the fitted dose curve; in most records, active means well fitted curve in the direction sought with a large enough effect; inconclusive means small, poorly fitted or top-dose-only effect, or another doubt; inactive means no such curve, though single readings can be large; an effect the other way counts as inactive or inconclusive. Potency means the concentration at half of the fitted maximal effect.

SMILES	G9a inh	BAZ2B inh	Sfp PPTase inh	JMJD2A Tudor	L3MBTL1 inh	HP1b binding inh
C[C@H]1O[C@@H](n2cc(F)c(=O)[nH]c2=O)[C@H](O)[C@H]1O	1%[59 µM]	nt	nt	nt	nt	nt
Cn1c(Br)nc2c1c(=O)n(Cc1ccccc1)c(=O)n2C	nt	-9%	1%	-26%	nt	17%
Cc1cc(C(=O)OC(C)C(=O)Nc2nc(-c3ccccc3)cs2)c(C)o1 (stereo unspecified)	-4%[12.7 µM]	-28%	2%	-26%	nt	2%
COc1ccc(CNCc2ccccc2C(F)(F)F)cc1	8.9µM*	79µM*	-22%	28µM*	10%	?
CSc1nc2c(c(=O)[nH]c(=O)n2C)n1Cc1ccccc1	-5%	2%	9%	-7%	3%	28%
CCOC(=O)c1c(-c2ccccc2)oc2cc(Br)c(OCc3ccccc3)cc12	9%[59 µM]	0%	nt	44%	nt	75%
S=c1[nH]cnc2sc(Nc3ccccc3)nc12	13%	-9%	2.2µM*	-36%	-29%	30%
CNC(=O)C(=O)Nc1cc2c3c(c1)C(C)C(=O)N3CCC2 (stereo unspecified)	1.4µM*	-23%	18%	-2%	nt	30%
CC(=O)N(Cc1ccc(F)cc1)C1=C(NCc2ccccc2)C(=O)c2ccccc2C1=O	13µM*	45µM*	-3%	56µM*	nt	?
Clc1ccccc1N1CCN(Cc2nnc(-c3ccccc3)o2)CC1	-3%[59 µM]	-1%	nt	-14%	nt	20%
CC1CCC/C(=N\Nc2ccc(Cl)c(C(=O)O)c2)C1 (stereo unspecified)	7.9µM*	-37%	-1%	79µM*	?	5%
O=S(=O)(c1cc(Cl)ccc1Cl)N1CCN2CCCC2C1 (stereo unspecified)	-9%	-9%	14%	0%	-5%	22%
CCOC(=O)c1[nH]c2cc(OC)c(OC)cc2c1NC(=O)C(C)N1CCN(Cc2ccccc2)CC1 (stereo unspecified)	45µM*	?	-5%	-26%	nt	-15%
CCNC(=S)N/N=C/c1cc(C)n(-c2ccc(Cl)cc2)c1C	?	28µM*	?	50µM*	-1%	?
Fc1ccc(N/N=C2/CC(c3ccccc3)Oc3ccccc32)c(F)c1 (stereo unspecified)	10µM*	?	?	?	-2%	-21%
Nc1ccc(O)c2c(=O)cc(-c3ccccc3Cl)oc12	16µM*!	-6%	4%	-20%	-9%	26%
CCN(CC)CCOC(=O)c1ccc(N/C=C(/C#N)c2nc(-c3ccc(OC)cc3)cs2)cc1	11µM*	?	56µM*	56µM*	nt	?
Cc1nc2ccc(NC(=O)COc3ccccc3C)cc2s1	45µM*	5%	32µM*	-18%	nt	29%
CCc1c(C)sc(NC(=O)c2cc(CC(C)C)on2)c1C#N	?	-3%	-7%	6%	nt	19%
Oc1oc(-c2ccccc2)nc1C=Nc1ccccc1	?	-12%	-12%	89µM*	-14%	7%
CC(C)=CCCC(C)CN1CCC(n2nccc2NC(=O)C2CCCC2)CC1 (stereo unspecified)	12%	10%	2%	-16%	nt	13%
CC12CN3CC(C)(CN(C1)C3c1c[nH]c3ccccc13)C2=O (stereo unspecified)	29%	-16%	21%	-14%	10%	10%
Cc1ccc(NC(=O)c2ccc3nc(N4CCOCC4)sc3c2)c(Cl)c1	nt	-5%	50µM*	-19%	2%	33%
O=C(NCCCn1ccnc1)C(F)(F)C(F)(F)C(=O)NCCCn1ccnc1	14µM*	20µM*	?	?	?	40%
O=C(c1ccc2oc(CCCc3ccccc3)nc2c1)N1CCCC1	34%	-4%	3%	0%	nt	29%
